Measured values as given in PubChem BioAssay (NCATS).
Where “and” joins values, the source holds several entries; their conditions need not be identical. Equal entries are not always repeated. Values without a mark were called inactive.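 Rule for the calls: active = calcium activation more than 3 SD above the typical response in the agonist read; inactive = the rest.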

Each molecule was assayed against Thyrotropin-releasing hormone receptor (Homo sapiens) (UniProt P34981) (assay: qHTS for Small Molecule Agonists and Allosteric Enhancers of Human TRH Receptor: Validation Screen for Agonists (AID 493127;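 note: intracellular calcium rise by fluo-8 fluorescence before TRH EC20 addition; 0% is about no effect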)). Conditions: TRH receptor agonist cell assay; at 2 µM; hits give high values.
Sequence of Thyrotropin-releasing hormone receptor (Homo sapiens) (P34981 whole entry, looked up): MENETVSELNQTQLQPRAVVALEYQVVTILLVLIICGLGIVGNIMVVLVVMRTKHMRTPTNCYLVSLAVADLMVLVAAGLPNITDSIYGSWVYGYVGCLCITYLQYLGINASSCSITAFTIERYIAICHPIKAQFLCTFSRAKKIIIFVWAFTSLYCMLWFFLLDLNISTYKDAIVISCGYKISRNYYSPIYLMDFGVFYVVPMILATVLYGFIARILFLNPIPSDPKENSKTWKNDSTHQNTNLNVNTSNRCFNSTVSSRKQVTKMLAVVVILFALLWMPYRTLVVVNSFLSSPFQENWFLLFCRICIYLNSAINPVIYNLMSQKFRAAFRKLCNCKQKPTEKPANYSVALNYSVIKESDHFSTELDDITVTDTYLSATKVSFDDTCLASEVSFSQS
Procedure, shortened: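 Compounds are added by online pintool to dye-loaded TRHR cells while fluorescence is recorded every second. A rise in calcium signal during the agonist read marks activation; a later 10 nM TRH addition (EC20) serves the separate enhancer mode.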

Structure (SMILES) | activation
CN[C@H](CC(=O)O)C(=O)O | 1%
CCCCCCCCCC[Si](C)(C)CCC(=O)NC(Cc1ccc(C)cc1)c1ccccc1 (stereo not given) | 0.812%
Cc1cccc(C)c1OCC(N)C(C)C (stereo not given) | 1.56%
Cn1ccnc1 | 1.38%
CCCn1c(=O)c2[nH]c(-c3ccc(S(=O)(=O)O)cc3)nc2n(CCC)c1=O | 0.688%
C#CC(N)CCC(=O)O (stereo not given) | 0.625%
COc1ccccc1N1CCN(CCCCNC(=O)c2ccc3ccccc3c2)CC1 | 3%
CCSC(=N)N | 0.812%
O=C(O)[C@H]1NCCC[C@H]1C(=O)O | -0.188%
CC(C)NC[C@H](O)COc1ccc(CC(N)=O)cc1 | 0.25% and -0.125%
CCC(=O)N1CCN(C(=O)c2ccccc2)CC1 | 1.38%
NC(=O)CNCCC(c1ccccc1)c1ccccc1 | 1.81%
Nc1ncnc2c1ncn2C1CCCO1 (stereo not given) | -0.25%
N=C(N)c1ccccc1 | 1.19%
O=C(O)/C=C/c1ccc(O)c(O)c1 | 0.25%
Cc1nc(N=Nc2ccc(C(=O)O)cc2)c(COP(=O)(O)O)c(C=O)c1O | 0.125%
CC[N+](CC)(CC)CC(=O)Nc1c(C)cccc1C | 0.625%
CCN1C(=O)C=CC1=O | 1.12%
O=C(O)CCC(=O)N1CCCC1C(=O)O (stereo not given) | -0.312%
O=C(O)C1CCNCC1 | -0.188%
